Source: PubChem (several laboratories)
tim10-1 inh = growth inhibitors of tim10-1 mutant yeast, primary screen, luminescence, uHTS; AID 463190, 2010; S. cerevisiae tim10-1 ts strain growth, BacTiter-Glo, 24 h; inhibition, % at 20 µM; actives 2.2% (n = 330,000);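 active = inhibition of at least 40%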;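 also: mutant grown at 25 °C; 0% = DMSO wells with yeast and 100% = wells holding no yeast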
PfHsp90 set2 = growth inhibition of PfHsp90-expressing yeast, primary screen, antimalarial PfHsp90 inhibitor project, S. cerevisiae, BacTiter-Glo luminescence, single point, set 2; BacTiter-Glo ATP, 48 h; yeast lacking PDR1 and PDR3 efflux regulators; inhibition, % at 9.4 µM; actives 0.32% (n = 310,000); AID 504621, 2011;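 active = every replicate shows inhibition above about 80%, whatever the replicate mean, limit read from the data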;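 also: 0% = DMSO neutral controls and 100% = 20 µM radicicol positive controls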
tim23-1 inh = growth inhibitors of tim23-1 mutant yeast, primary screen, luminescence, uHTS. inhibition, % at 20 µM. actives 1.3% (n = 330,000). S. cerevisiae tim23-1 growth, BacTiter-Glo luminescence, 24 h. AID 463212, 2010;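 active = growth inhibition of the mutant yeast at or above 50%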;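 also: temperature-sensitive mutant grown at 25 °C; plate controls were DMSO-treated mutant yeast for no effect and medium wells lacking yeast for full effect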
SKKanGAS inh = S. pyogenes SKKanGAS growth inhibitors in kanamycin, primary screen, streptokinase expression inhibitor project, SKKanGAS strain, BacTiter-Glo luminescence. actives 1.3% (n = 300,000). inhibition, % at 7.5 µM. AID 1662, 2009. 6 h;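 active = mean replicate score, as percent of positive control median, at least 50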;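 also: strain carries kanamycin resistance gene driven by streptokinase promoter and grows in 40 µg/ml kanamycin; loss of luminescence reflects streptokinase promoter inhibition or plain growth inhibition; 0% = median of DMSO wells and 100% = positive control at its reference dose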
TIM10 inh = growth inhibitors of isogenic TIM10 control yeast, primary screen, counter-screen for tim10-1 yeast inhibitor project, luminescence, uHTS. S. cerevisiae TIM10 strain growth, BacTiter-Glo luminescence, 24 h. inhibition, % at 10 µM. actives 1.4% (n = 330,000). AID 463195, 2010;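 active = inhibition of 40% or more at the single tested concentration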;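 also: wild-type TIM10 isogenic control strain grown at permissive 25 °C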
NALP3 yeast inh = NALP3 inflammasome inhibitors in reconstituted yeast, primary screen, luminescence, uHTS | actives 0.39% (n = 330,000) | Yeast reconstituted NLRP3/ASC/caspase-1, beta-gal luminescence, 24 h | AID 2825, 2010 | inhibition, % at 10 µM;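 active = inhibition of 50% or more; inactive = inhibition below 50%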;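 also: plate controls were induced DMSO wells for no effect and uninduced yeast grown without galactose for full effect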
* = called active by the depositor; x = no result given. A selection: hits, their analogues and other compounds. The true share with any hit is near 4.6%.

SMILES | tim10-1 inh | PfHsp90 set2 | tim23-1 inh | SKKanGAS inh | TIM10 inh | NALP3 yeast inh
Cc1cccc(-c2oc3ccccc3c2C#CCCCCO)c1 | 18 | -5 | 6 | 76* | 8 | 1
COC(=O)c1cc(Cn2nc(C(=O)O)c3ccccc3c2=O)oc1C | -3 | -12 | 5 | -7 | 5 | 1
O=C(Nc1nnc(-c2cccs2)o1)c1cccc(F)c1 | 0 | -42 | 11 | 85* | -7 | 19
COc1cccc2sc3ccc(C#Cc4ccc(N)cc4)cc3c(=O)c12 | 35 | -23 | 26 | 76* | 26 | -27
C=C1CCC2C(C)(C)[C@H](O)CC[C@@]2(C)[C@@H]1COc1cc(=O)oc2ccccc12 (some centres not stated) | 22 | 10 | 39 | 19 | 3 | 24
O=Cc1ccnc(-c2ccc(OC(=O)c3ccco3)cc2)n1 | 2 | -3 | 14 | 6 | 7 | -1
O=C(c1ccc(Cl)cc1)N1CCN(c2ccc(F)cc2)CC1 | 21 | 102* | 40 | 4 | -6 | -1
Oc1ccc(F)cc1-c1cc(-c2ccc3c(c2)OCCO3)n[nH]1 | 3 | 17 | -6 | 56* | 17 | 24
COc1cccc(Nc2c3c(nc4c(-c5ccccc5)c(C)nn24)CCC3)c1 | 27 | -1 | 27 | 78* | 30 | -5
CC(=O)Nc1ccccc1-c1ccc(C)o1 | -1 | 5 | 1 | -2 | 5 | -1
CC(C)=CCCC1(C)C=Cc2c(c(C)cc3c2[nH]c2cc(O)ccc23)O1 (configuration not stated) | 21 | 51 | 22 | 107* | -3 | 3
COC1Cc2ccccc2N(C(N)=O)c2ccccc21 (configuration not stated) | -13 | -5 | -5 | 6 | 0 | -10
Cc1cc(C)c2nc(-c3ccccn3)cc(C(=O)Nc3ccc(S(=O)(=O)Nc4onc(C)c4C)cc3)c2c1 | 7 | -5 | 14 | 64* | -2 | 3
COc1cc(SC)ccc1C(=O)N(CC(=O)Nc1ccccc1Br)Cc1ccco1 | 17 | 0 | 8 | -3 | -4 | 17
COc1ccccc1Nc1nc(N)nc(CN2CCN(Cc3ccccc3)CC2)n1 | 19 | x | 2 | -18 | -2 | -3
COc1ccccc1CNC(=O)c1ccc2c(=O)n(CCCN3CCCC3=O)c(=S)[nH]c2c1 | 11 | x | -13 | 0 | -3 | 13
Oc1ccc(N=Nc2ccc3ccccc3c2)cc1 | -62 | 108* | -16 | 24 | 6 | 42
COc1ccc(C)cc1NC(=S)N1CCN(S(C)(=O)=O)CC1 | 1 | 19 | 1 | 4 | 0 | -1
COc1cc(C(=O)O)nc2ccc([N+](=O)[O-])cc12 | 0 | 6 | 11 | 9 | -2 | 16
O=C(/C=C/c1ccc(Br)cc1)NC(=S)NNC(=O)c1ccco1 | 20 | 34 | -33 | 106* | -18 | 21
Oc1ccc(N=Nc2ccc3c(c2)OCCO3)c2ncccc12 | 33 | -41 | 33 | 89* | 2 | 25
CCCOc1ccc(/C(O)=C2/C(=O)C(=O)N(c3ccccn3)C2c2ccc(OC)cc2)cc1C (configuration not stated) | 30 | 10 | 28 | 50* | 9 | 38
COc1cc(OC)cc(C(=O)NNC(=O)C(=O)Nc2cc(OC)c(Cl)cc2OC)c1 | -7 | -18 | -5 | 54* | -11 | -3
Cc1cc(C)cc(N(CC(=O)NC2CCC(C)CC2)S(=O)(=O)c2c(C)[nH]c(=O)[nH]c2=O)c1 (configuration not stated) | -5 | -10 | 13 | -3 | -17 | 10
CCOc1cc(/C=C2\SC(=N)N(c3nccs3)C2=O)ccc1OCCN1CCOCC1 | 30 | -4 | 22 | 80* | 31 | -1
SMILES | tim10-1 inh | PfHsp90 set2 | tim23-1 inh | SKKanGAS inh | TIM10 inh | NALP3 yeast inh
CCCN1C(=O)/C(=C/c2nc3ccccc3c(=O)[nH]2)c2cc(C)ccc21 | 32 | -3 | 27 | 11 | 14 | -11
COc1ccc2occ(C(=O)c3ccccc3)c2c1 | 16 | -44 | 16 | 6 | 5 | 4
COc1ccc(-c2cn[nH]c2-c2ccc(OCc3ccc([N+](=O)[O-])cc3)cc2O)cc1OC | 1 | -36 | 8 | 7 | 5 | 2
CNC(=O)c1cc(Oc2ccc(NC(=O)Nc3ccc(Cl)c(C(F)(F)F)c3)cc2)ccn1 | 21 | 15 | 33 | x | 24 | 19
CCCCn1c(N)c(N(C)C(=O)C2CC(=O)N(Cc3ccco3)C2)c(=O)[nH]c1=O (configuration not stated) | 4 | 3 | 7 | x | -6 | 13
Cc1cc(NC(=O)Cc2cc(F)cc(F)c2)no1 | 18 | -3 | 13 | 1 | 13 | 9
Nc1nc(-c2ccccc2)c(N=Nc2cccc3ccccc23)s1 | 15 | -4 | 29 | 57* | 3 | 37
CC(C)C[C@H](NC(=O)c1nc[nH]c1C(=O)N[C@@H](CC(C)C)C(=O)OC(C)(C)C)C(=O)OCc1ccccc1 | 3 | x | 4 | 58* | 6 | 7
C/C(=N\NC(=O)c1cc(Br)ccc1O)c1cccc(NC(=O)c2ccccc2F)c1 | -9 | 0 | 18 | 63* | -2 | 15
Cc1ccnc(NC(=O)CNC(=O)c2ccc(Br)o2)c1 | -16 | -6 | -7 | 0 | -5 | 6
CC(=O)NCc1ccc(C(=O)CSc2nnc(C3CC3)n2C2CC2)cc1 | 12 | 26 | 12 | x | -4 | 2
Cc1ccc(Nc2c(-c3ccccn3)nc3ccc(C)cn23)cc1 | -15 | 26 | 48 | 97* | 26 | 47
O=C(N/N=C/c1ccc([N+](=O)[O-])o1)C1CC1 | 19 | -5 | 25 | 13 | 14 | 4
COCCN1Cc2cccc(C(=O)Nc3cccnc3)c2C1=O | 25 | -11 | 9 | x | 11 | 9
O=C(CN1C(=O)S/C(=C\C=C\c2ccccc2)C1=O)Nc1ccccc1C(=O)O | 8 | -7 | 5 | 70* | 7 | -5
CCCOc1ccc(C(=O)NC(=S)NNC(=O)c2c(-c3ccccc3)noc2C)cc1 | 22 | 15 | 24 | 100* | -4 | 20
CC1(C)N=C(N)N=C(N)N1c1ccc(OCCCOc2ccccc2)c(Cl)c1 | x | -4 | x | 111* | x | x
COc1cccc(OC)c1C(=O)NC(=S)NNC(=O)[C@H]1C[C@@H]1c1ccccc1 | 22 | 18 | 0 | 79* | 14 | 23
O=C(Nc1cccc(-c2nc3cccnc3s2)c1)c1ccco1 | -63 | -43 | 47 | -4 | 4 | 33
